GLP1R inv ag: inverse agonists of human GLP-1 receptor; P43220; HEK293 GLP-1R CRE-luciferase, luminescence, 24 h; GLP-1R form is constitutively active; Potency, µM (titrated, usually from 38.3 µM), without a hit: at the top dose activity change, negative = inhibition, hits mostly inhibitors; 410,000 compounds, 1.6% hits; AID 624417; note: % is set by controls: 0 for no effect and ±100 for the full control effect; nearly all actives have a fitted effect of over 55% in size
Target sequence (P43220 whole entry, looked up): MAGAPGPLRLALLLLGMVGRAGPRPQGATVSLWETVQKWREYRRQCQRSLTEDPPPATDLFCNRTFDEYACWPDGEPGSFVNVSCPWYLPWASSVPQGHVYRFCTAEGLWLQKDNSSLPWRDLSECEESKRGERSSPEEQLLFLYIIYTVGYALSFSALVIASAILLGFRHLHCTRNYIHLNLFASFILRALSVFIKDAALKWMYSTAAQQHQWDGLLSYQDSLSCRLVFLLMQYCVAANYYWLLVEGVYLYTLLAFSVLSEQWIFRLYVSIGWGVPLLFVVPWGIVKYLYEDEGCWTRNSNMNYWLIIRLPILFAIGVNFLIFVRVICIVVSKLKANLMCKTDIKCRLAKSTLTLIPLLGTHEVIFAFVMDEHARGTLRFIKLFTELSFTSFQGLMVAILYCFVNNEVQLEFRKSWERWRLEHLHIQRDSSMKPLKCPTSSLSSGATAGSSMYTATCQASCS
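Inverse agonism was detected as reduced cAMP-driven luciferase luminescence after 24 h compound treatment. The cells were HEK293 clones expressing constitutively active human GLP-1R with the reporter. Reporter-only and GPR119 cell lines served as counterscreen controls.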
Mito fusion act: mitochondrial division inhibition or fusion activation; Potency, µM (series often up to 46.1 µM), for the others: top-dose growth rescue (activation), usual class: activators; AID 485298; S. cerevisiae fusion-defective mutant growth rescue, CellTiterGlo 48 h; 320,000 compounds, 0.23% hits; note: % of control where 0% means no effect; nearly all actives have a fitted effect of over 45% in size
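Yeast fusion mutant, YPEG (non-fermentable carbon), compound, 48 h at 37C non-permissive; CellTiterGlo added, 10 min RT, luminescence read. Rescued growth = division inhibition.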
GLP1R ag: activates the human GLP-1 receptor; P43220; HEK293 GLP-1R CRE-luciferase, luminescence, 4-6 h; cells express a hypersensitive GLP-1R form; Potency, µM (titrated, usually from 45.6 µM), inactives show top-dose activation, hits mostly activators; 380,000 compounds, 0.007% hits; note: % of control where 0% means no effect
GLP1R cytotox: cytotoxic in the GLP-1 receptor inverse agonist counter-screen; HEK293 cAMP-luciferase reporter cells, luminescence, 24 h; Potency, µM (doses to about 38.3 µM), for inactives: at the highest dose activity change, negative = inhibition, most hits filed as inhibitors; 410,000 compounds, 0.13% hits;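 note: loss of luciferase light is scored as toxicity; % is set by controls: 0 for no effect and ±100 for the full control effect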
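MLSMR compounds, 24 hr on cells at 37 deg C/5% CO2; luminescence after luciferase reagent (12 min RT). Inhibition counted as the undesired cytotoxic outcome.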
BRCA1 expr act: BRCA1 expression activation | AID 624202 | 380,000 compounds, 1.1% hits | MCF7-BRCA1-FFLuc reporter, luminescence, 48 h; response scale: scaled: vehicle 0%, 10 µM genistein 100% | Potency, µM (top dose mostly 46.1 µM), for inactives: at the top dose activation, hits mostly activators; note: nearly all actives have a fitted effect of over 80% in size
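First, MCF7-BRCA1-FFLuc cells (2000/well) attach for 2 h; next, compounds are pin-added and incubated 48 h at 37 °C; finally, luciferase reagent is added and luminescence read after 15 min.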
Starred values were filed as active, the others as inactive; ? = inconclusive; / = not tested or not shown; [ ] = dose if it differs, or a comment. Only some compounds are listed: those with a hit (about 2.8% of all), similar ones and a draw of the others. Calls come from the whole dose curve; as a rule, active = well fitted curve in the direction sought with a large enough effect; inconclusive = small, poorly fitted or top-dose-only effect, or another doubt; inactive = no such curve, though single readings can be large; an effect the other way counts as inactive or inconclusive. Potency is the fitted concentration of half-maximal effect.

SMILES | GLP1R inv ag | Mito fusion act | GLP1R ag | GLP1R cytotox | BRCA1 expr act
COc1cc(C2SC(C)C(=O)N2CCc2ccccc2)cc(OC)c1OC (centres undefined) | ? | -4% | 9% | -36% | 12%
Cc1nnc(SCc2cccc(CSc3nnc(C)s3)c2)s1 | 7% | 0% | 3% | 4% | ?
CCCc1noc(-c2ccc(N3CCCCC3)c([N+](=O)[O-])c2)n1 | ? | / | / | -7% | 7.1µM*
Cc1ccccc1C(=O)O/N=C/c1c(N2CCOCC2)n(C)c2ccccc12 | -31% | -7% | -3% | -12% | -51%
Cc1ccsc1/C=N/n1cnc2sc(C)c(C)c2c1=O | 4% | 3% | 15% | 9% | 11µM*
OCC1(Cc2ccc(Cl)cc2)CCN(Cc2ccc(F)c(F)c2)CC1 | 7.9µM* | 14% | -4% | -25% | -5%
Cn1ccc(=O)c2cc([N+](=O)[O-])ccc21 | 12% | / | -4% | 5% | -6%
O=C(Nc1ccc(Br)cc1)c1ccccc1Br | ? | 7% | 4% | -13% | 1.1µM*
Cc1cc(Cl)ccc1OCC(=O)N1CCCCC1 | -3% | -1% | 7% | -10% | 11µM*
N#Cc1cn(Cc2ccccc2)c2ccccc12 | 11µM* | 9% | 6% | 11% | 0%
O=C1CCC(C(=O)Nc2ccc(Cl)cc2)N1 (centres undefined) | ? | 1% | -5% | -5% | -3%
COc1cccc(C2CC(c3ccc(Br)cc3)=NN2C(=O)c2ccncc2)c1OC (centres undefined) | 10µM* | -1% | 16% | -9% | -73%
COc1cc(NC(=O)CN2CCN(C(=O)C3CCCO3)CC2)c(OC)cc1Cl (centres undefined) | 1% | 2% | -11% | 15% | -11%
Cc1ccc(/C=N/Nc2cc(C)nc(NCc3ccccc3)n2)cc1 | 2.8µM* | 0% | 14% | -15% | -68%
O=S(=O)(c1ccc(Cl)cc1)N1CCN(c2nc(-c3ccc(Cl)cc3)nc3ccccc23)CC1 | / | / | / | / | -13%
O=C(Nc1ccccc1Cl)c1ccc2nccnc2c1 | -7% | 1% | 4% | -14% | 5µM*
Cc1[nH]c(-c2ccc(F)cc2)cc1C(=O)N1CCN(c2cccc(Cl)c2)CC1 | 5µM* | -53% | 6% | ? | -70%
O=C(NCc1ccc2c(c1)OCO2)c1ccc(CSCc2ccccc2Cl)o1 | 10µM* | ? | 3% | 2% | -7%
COc1ccc(C2CC(c3ccc(F)cc3)=NN2c2ccccc2)cc1OC (centres undefined) | 10µM* | -4% | 7% | 9% | 32%
C/C(N)=C(/C#N)C(=O)CSc1nnc(Nc2cccc(C)c2C)s1 | -33% | 1% | 15% | -17% | 11µM*
COc1cc(NC(=O)CSCC(=O)Nc2cccc(C(F)(F)F)c2)c(Cl)cc1Cl | ? | -22% | 1% | -23% | -33%
O=C(Nc1cc(-c2nc3ncccc3o2)ccc1Cl)c1ccc2c(c1)OCO2 | 5% | 10% | -5% | 5% | -12%
OC(c1ccc(F)c(F)c1)c1nc(-c2ccccc2)cs1 (centres undefined) | -29% | / | -5% | -10% | -3%
Cc1cccc(C(=O)NC(NCCc2ccccc2)C(Cl)(Cl)Cl)c1 (centres undefined) | 4.5µM* | 5% | 5% | 83% | 35%
CN(c1cnn(-c2ccccc2)c(=O)c1Cl)n1cccc1 | 0% | 13% | 6% | 2% | 11µM*
COc1ccc(Nc2ncccc2C(=O)O)cc1 | 0% | 4% | -9% | 4% | ?
Cn1cnnc1SCC(=O)Nc1ccccc1F | 2% | -1% | 0% | -4% | 0%
Cc1c(Cl)cccc1NS(=O)(=O)c1ccccc1 | 10µM* | / | 10% | 19% | 2%
CCc1cccc2c1Sc1ccccc1CC2N1CCNCC1 (centres undefined) | 8.9µM* | / | 4% | ? | -86%
O=C1CSc2ccccc2N1 | -9% | / | 2% | -7% | 24%

Bioassay records from PubChem BioAssay.
